# Reference: the supplement of paper PMC10338343
# ± gives the standard deviation.
# Tested on: MILI (PIWIL2) piRISC loaded with piRNA #1 (26 nt)
# Test: pre-steady-state target cleavage rate (min^-1); guide: piRNA #1 5'p-UGAGGUAGUAGGUUGUAUAGUAUCCA; MIWI and MILI are mouse PIWI proteins and EfPiwi is from a freshwater sponge; tags in brackets are library labels; higher = faster piRNA-guided slicing of the target
# Conditions: auxiliary factor: 500 nM mouse GTSF1
# In short: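 Cleave-'n-Seq reactions paired 0.1 nM transcribed, DNA-blocked target RNA library with 1 nM active affinity-purified piRISC holding one synthetic guide, plus or minus 500 nM GTSF1 partner protein, in HEPES–potassium acetate buffer at 33 °C for 0–8 or 0–960 min. After sequencing of uncleaved targets and normalisation to depth and weakly complementary targets, the pre-steady-state cleavage rate was taken from a burst-and-steady-state fit. Three trials were pooled, and k3 was capped at 0.0001 min^-1.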
row,Sequence,pre-steady-state target cleavage rate
1,GGAGACCAUACUAAACAACCUACUACCUCA,0.153 ± 0.016
2,GGAGACGAAUCUAUACAACCUACUACCUCA,0.146 ± 0.015
3,GGAGACCAUACUAUACAACCAACUACGUCA,0.00313 ± 0.003
4,GGAGUGGAUAGUAUACAACCAACUACCUCA,0.0064 ± 0.0029
5,GGAGAGGAUACUUUACAACCAACUACCUCA,0.00433 ± 0.0019
6,GGAGACCAUGACUAUACAACCUACUACCUCA,0.142 ± 0.021
7,GGAGAGGAUACUUUACAACCUACAACCUCA,0.11 ± 0.016
8,GGAGUGCAUACUAUACAACCAACUACCUCA,0.00672 ± 0.0023
9,GGAGAGGAUACUAUACAACGUUCUACCUCA,0.00213 ± 0.0019
10,GGAGUGGAUACUAUUCAUCCUACUACCUCA,0.265 ± 0.016
11,GGAGUUGAUACUAUACAACCUACUACCUCA,0.204 ± 0.012
12,GGAGACCUAUCUAUACAAGCUACUACGUCA,0.112 ± 0.012
13,GGAGUGGAUACUAUACAACCUACUACCUUA,0.112 ± 0.011
14,GGAGAGGAUACUAUCACAACCUACUACCUCA,0.136 ± 0.011
15,GGAGACCUUACUAUACAACCUACUAGGAGA [g6:g22:cont:t1A],0.00747 ± 0.0032
16,GGAGUCGAUACUAUACAACCAACUACCUCA,0.0053 ± 0.0019
